Here are results for 6 compounds from the supplement of paper PMC7411054.

What all share (details): treatment time: 24 h
Assay [1] deals with A549-ACTB-RAB5A. In words: lowest phenotypically active concentration; higher = less potent. The method, boiled down:
(§1)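 Fifteen reporter lines derived from A549, HepG2 and WPMY1 cells by gene editing, carrying BFP for segmentation plus GFP and RFP/FusionRed markers, were exposed to 0.3, 1, 3 or 9 µM for 24 h in four wells each and imaged live. Live-cell features from each well were normalised to solvent control wells. A well set counted as deviating when ≥3 of 4 wells lay beyond the 95th percentile of control Euclidean distances, and as reproducible when the median replicate Pearson correlation exceeded the 95th percentile of non-replicates. Phenotypic activity was assigned only when both criteria were met.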

Assay [2] deals with HepG2-GM130-SQSTM1. Described as above. The method, boiled down:
as §1

The test system of assay [3] is A549-ACTB-RAB5A. Kind of assay: phenotypically active (imaging signature differs from DMSO and reproducible) at any of 0.3-9 uM (binary (1 = active, 0 = inactive)); higher = active. The gist of the method: as §1
For assay [4], the system named is A549-CANX-COX4. The assay is described as above. The gist of the method: as §1
Assay [5] concerns A549-GM130-SQSTM1. The assay is described as above. The method, boiled down:
as §1

Assay [6] concerns A549-TP53BP1-CLTA. Described as above. The method, boiled down:
as §1

For assay [7], the system named is A549-TUBA1B-RELA. The assay is described as above. The method, boiled down:
as §1

The test system of assay [8] is HepG2-ACTB-RAB5A. The assay is described as above. The gist of the method: as §1
For assay [9], the system named is HepG2-CANX-COX4. The description is as above. The method, boiled down: as §1
Assay [10] relates to HepG2-GM130-SQSTM1. Described as above. The gist of the method:
as §1

For assay [11], the system named is HepG2-TP53BP1-CLTA. Described as above. The gist of the method: as §1
Assay [12] concerns HepG2-TUBA1B-RELA. Described as above. The gist of the method: as §1
The test system of assay [13] is WPMY1-ACTB-RAB5A. The description is as above. The method, boiled down:
as §1

Assay [14] deals with WPMY1-CANX-COX4. The assay is described as above. The gist of the method: as §1
The test system of assay [15] is WPMY1-GM130-SQSTM1. The description is as above. The gist of the method:
as §1

Assay [16] concerns WPMY1-TP53BP1-CLTA. Described as above. The gist of the method: as §1
Assay [17] relates to WPMY1-TUBA1B-RELA. The description is as above. The method, boiled down:
as §1

Assay [18] deals with HepG2-ACTB-RAB5A. In words: lowest phenotypically active concentration; higher = less potent. The method, boiled down: as §1
Assay [19] relates to WPMY1-GM130-SQSTM1. The description is as above. The method, boiled down:
as §1

For assay [20], the system named is A549-GM130-SQSTM1. The assay is described as above. The method, boiled down:
as §1

Structures can show the parent of a compound that is named as a salt.

Regarding `C[C@@H]1CCN(C(=O)CC#N)C[C@@H]1N(C)c1ncnc2[nH]ccc12`, the “lowest phenotypically active concentration” value in assay [1] and in assay [2] was 9 µM in each case. Also, the phenotypically active in assay [3] is 1 (active); in [4] it was 0 (inactive); in assay [5], 0 (inactive); in [6], 0 (inactive); in assay [7] it was 0 (inactive); in assay [8], 0 (inactive). The phenotypically active is 1 (active) in assay [9]; 1 (active) in assay [10]; 1 (active) in [11]; 0 (inactive) in assay [12]; 0 (inactive) in assay [13]; 0 (inactive) in assay [14]. The phenotypically active in assay [15], in assay [16] and in assay [17] was 0 (inactive) each time.
Consider `O=C(O/N=C1\c2ccccc2-c2nc3ccccc3nc21)c1ccco1`, for which, in assay [1], the “lowest phenotypically active concentration” value was determined as 9 µM. Also, the phenotypically active in [3] is 1 (active); in assay [4], 0 (inactive); in [5], 0 (inactive); in assay [6] it was 0 (inactive); in [7], 0 (inactive); in assay [8], 0 (inactive). In addition, the phenotypically active in assay [9] was 0 (inactive); in assay [10] it was 0 (inactive); in assay [11], 0 (inactive); in assay [12] it was 0 (inactive); in assay [13], 1 (active); in assay [14] it was 1 (active). The phenotypically active in assay [15] was 0 (inactive); in assay [16], 1 (active); in assay [17], 1 (active).
On to `CCOC(=O)N1CCC(=C2c3ccc(Cl)cc3CCc3cccnc32)CC1` [loratadine], for which the “lowest phenotypically active concentration” value in assay [1] was 9 µM. In addition, the phenotypically active is 1 (active) in assay [3]; 0 (inactive) in [4]; 0 (inactive) in assay [5]; 0 (inactive) in assay [6]; 0 (inactive) in [7]; 0 (inactive) in [8]. The phenotypically active in [9] was 1 (active); in assay [10], 0 (inactive); in assay [11] it was 0 (inactive); in assay [12], 0 (inactive); in assay [13], 0 (inactive); in assay [14], 0 (inactive). Moreover, the phenotypically active in assay [15], in assay [16] and in assay [17] was 0 (inactive) each time.
Regarding `COC(=O)C1=CO[C@@H](C)[C@H]2CN3CCc4c([nH]c5ccccc45)[C@@H]3C[C@H]12` [Ajmalicine hydrochloride], the “lowest phenotypically active concentration” value in assay [18] was determined as 9 µM; in assay [19], 3 µM. Moreover, the phenotypically active in assay [3] is 0 (inactive); in [4], 1 (active); in assay [5], 0 (inactive); in assay [6], 0 (inactive); in assay [7] it was 0 (inactive); in [8], 1 (active). In addition, the phenotypically active in assay [9] was 1 (active); in [10], 0 (inactive); in assay [11], 1 (active); in [12], 0 (inactive); in [13], 0 (inactive); in assay [14] it was 1 (active). The phenotypically active in assay [15] was 1 (active); in [16], 0 (inactive); in assay [17], 0 (inactive).
For `CCCOc1ccn2c(C(C)=O)cc(-c3ccccc3S(C)(=O)=O)c2c1`, the “lowest phenotypically active concentration” value in [20] was determined as 9 µM. Besides, the phenotypically active is 0 (inactive) in assay [3]; 0 (inactive) in assay [4]; 1 (active) in assay [5]; 0 (inactive) in assay [6]; 0 (inactive) in assay [7]; 0 (inactive) in [8]. In addition, the phenotypically active in [9], in [10], in [11], in [12], in [13] and in assay [14] was 0 (inactive) in each case. Also, the phenotypically active in assay [15], in assay [16] and in assay [17] was 0 (inactive) in each case.
Turning to `COc1cc(C)c(/C=C/C(C)=C/C=C/C(C)=C/C(=O)O)c(C)c1C` [acitretin], the “lowest phenotypically active concentration” value in assay [1] and in assay [19] was 9 µM throughout. Further, the phenotypically active in [3] is 1 (active); in [4], 0 (inactive); in assay [5] it was 0 (inactive); in assay [6] it was 0 (inactive); in assay [7], 0 (inactive); in assay [8], 0 (inactive). The phenotypically active in [9] is 0 (inactive); in assay [10], 0 (inactive); in [11], 0 (inactive); in [12] it was 0 (inactive); in assay [13], 0 (inactive); in assay [14], 1 (active). The phenotypically active in [15] was 1 (active); in assay [16] it was 0 (inactive); in assay [17], 0 (inactive).
